Source: PMC5540273 (PLoS ONE, 2017)

Assays:
Conditions in all cases: concentration: 1 μM, replicates: in singlicate; n = 1
[1] = system: ANKK1
[2] = system: T1, ARK5
T1 construct: gene NUAK1

[3] = system: T2, ASK1
T2 construct: gene MAP3K5

[4] = system: T3, ASK2
T3 construct: gene MAP3K6

[5] = system: AURKA
[6] = system: AURKB
[7] = system: AURKC
[8] = system: AXL
[9] = system: T4, BIKE
T4 construct: gene BMP2K

[10] = system: BLK
[11] = system: BMPR1A
[12] = system: BMPR1B
[13] = system: BMPR2
[14] = system: BMX
[15] = system: BRAF
[16] = system: T5, BRK
T5 construct: gene PTK6

[17] = system: BRSK1
[18] = system: BRSK2
[19] = system: BTK
[20] = system: BUB1
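Also: KINOMEscan kinase panel screen.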

| SMILES | %Inh [1] | %Inh [2] | %Inh [3] | %Inh [4] | %Inh [5] | %Inh [6] | %Inh [7] | %Inh [8] | %Inh [9] | %Inh [10] | %Inh [11] | %Inh [12] | %Inh [13] | %Inh [14] | %Inh [15] | %Inh [16] | %Inh [17] | %Inh [18] | %Inh [19] | %Inh [20] |
| --- | --- | --- | --- | --- | --- | --- | --- | --- | --- | --- | --- | --- | --- | --- | --- | --- | --- | --- | --- | --- |
| COc1ccc(C2=C(Nc3cccc(C(=O)O)c3)C(=O)NC2=O)cc1 [SB-390765] | 6% | 5% | 9% | 21% | 18% | 26% | 0% | 19% | 18% | 0% | 13% | 4% | 0% | 17% | 9% | 0% | 0% | 0% | 0% | 0% |
| O=c1cc(N2CCOCC2)nc2n(Cc3cccc(Cl)c3Cl)ccn12 [GSK2286295] | 5% | 24% | 0% | 0% | 12% | 18% | 23% | 100% | 24% | 35% | 0% | 0% | 0% | 25% | 0% | 8% | 13% | 0% | 0% | 0% |
| COc1ccc(CNC(=O)NC2CCN(c3ccnc(Nc4cc(OC)c(OC)c(OC)c4)n3)C2)cc1 (stereo not shown) [GSK1379748] | 33% | 25% | 0% | 12% | 79% | 84% | 60% | 8% | 25% | 0% | 1% | 0% | 0% | 21% | 0% | 3% | 0% | 0% | 32% | 32% |
| COc1ccccc1-c1ccc2c(NC(=O)C3CC3)n[nH]c2n1 [SB-711239] | 9% | 0% | 11% | 17% | 0% | 0% | 0% | 12% | 0% | 6% | 0% | 0% | 10% | 16% | 5% | 2% | 0% | 2% | 32% | 11% |
| Cn1ccc2ncnc(Oc3cccc(C(=O)Nc4ccccc4)c3)c21 | 28% | 14% | 0% | 0% | 21% | 0% | 26% | 3% | 14% | 1% | 5% | 13% | 14% | 0% | 0% | 15% | 0% | 0% | 0% | 8% |
| COc1cc(Nc2nccc(N3CCC(NC(=O)Nc4cc(C)ccc4C)C3)n2)cc(OC)c1OC (stereo not shown) [GSK1379762] | 13% | 50% | 1% | 7% | 92.7% | 94.4% | 81% | 0% | 60% | 10% | 0% | 0% | 0% | 35% | 7% | 13% | 0% | 0% | 0% | 26% |
| Cc1c(Cn2ccn3c(=O)cc(N4CCOCC4)nc23)cccc1C(F)(F)F [GSK2289044] | 6% | 9% | 4% | 7% | 7% | 0% | 3% | 7% | 0% | 0% | 0% | 0% | 0% | 38% | 0% | 0% | 0% | 0% | 0% | 0% |
| Cc1cccc(-c2nc(Nc3cccc(C(N)=O)c3)c3ccccc3n2)n1 [GW876019] | 0% | 6% | 17% | 0% | 0% | 30% | 12% | 0% | 11% | 21% | 74% | 0% | 14% | 0% | 0% | 9% | 18% | 0% | 9% | 16% |
| CCn1c(-c2ccccn2)nc2cnccc21 [SB-736398] | 0% | 0% | 17% | 0% | 0% | 3% | 7% | 12% | 16% | 9% | 0% | 0% | 21% | 77% | 11% | 14% | 100% | 0% | 7% | 40% |
| Cc1nnc(-c2ccc3occ(-c4ccc(S(C)=O)cc4)c3c2)[nH]1 (stereo not shown) | 28% | 6% | 0% | 3% | 25% | 49% | 0% | 24% | 0% | 0% | 11% | 37% | 26% | 0% | 2% | 0% | 38% | 0% | 0% | 26% |
| Fc1cccc(COc2nnc(-c3ccc4c(c3)CCO4)o2)c1 | 0% | 5% | 0% | 23% | 15% | 37% | 0% | 0% | 0% | 0% | 0% | 6% | 18% | 0% | 0% | 0% | 0% | 6% | 17% | 20% |
